We go through 21 molecules from PubChem BioAssay (NCI).

Experiment [1] in a line: NCI Yeast Anticancer Drug Screen. Data for the rad50 strain (AID 155).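 Further: 0% = growth of vehicle-only cultures of the same strain.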 Particulars: S. cerevisiae rad50 strain growth inhibition; at 50.0 µM; active compounds read high. Summed up: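 Vehicle-treated cultures provide the reference for the growth inhibition reported for compound-exposed, repair-deficient yeast.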
Experiment [2] in a line: NCI Yeast Anticancer Drug Screen. Data for the mec2-1 strain (AID 157). Particulars: S. cerevisiae mec2-1 strain, at 50.0 µM, active compounds read high. Put shortly: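 Using mec2-1 yeast: add compound, measure growth, express inhibition versus vehicle-treated cultures.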
Experiment [3] in a line: NCI Yeast Anticancer Drug Screen. Data for the sgs1 mgt1 strain (AID 161).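 Further: 0% = growth of cultures given vehicle only.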 Particulars: S. cerevisiae sgs1 mgt1 strain, at 50.0 µM, active compounds read high. Put shortly: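 Growth of a repair-deficient yeast mutant was monitored after compound treatment and expressed as inhibition relative to vehicle-treated cultures.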
The nature of experiment [4]: NCI Yeast Anticancer Drug Screen. Data for the cln2 rad14 strain (AID 165).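 Further: 0% = growth equal to vehicle treated cultures.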 To be noted: S. cerevisiae cln2 rad14 strain, at 50.0 µM, active compounds read high. Summed up:
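Yeast strain cln2 rad14, bearing defects in cell cycle control and DNA repair, serves as the test system; values reflect growth inhibition compared with vehicle.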

Experiment [5] is described as follows: NCI Yeast Anticancer Drug Screen. Data for the bub3 strain (AID 167). Particulars: S. cerevisiae bub3 mutant strain, at 50.0 µM, active compounds read high. Summed up:
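Mutant yeast screening strain plus compound; vehicle-treated cultures serve as the 0% inhibition reference.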

Experiment [6] in a line: NCI Yeast Anticancer Drug Screen. Data for the mlh1 rad18 strain (AID 175). Particulars: S. cerevisiae mlh1 rad18 strain growth inhibition; at 50.0 µM; active compounds read high. Put shortly:
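Steps: expose repair-defective yeast to compound; measure growth; express inhibition against vehicle-treated controls.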

This is part of a sample that, as a whole, favours compounds with a hit. Of some 79,000 tested, about 15% had one in any assay. Unmarked numbers belong to inactive results. Activity calls are given as the source filed them. No stated cut-off is given here; in the data, active means growth inhibition above about 70%; inactive means the rest.

Regarding `Cc1onc(-c2ccccc2)c1NC(=O)OC(C)c1cccnc1` (stereo unspecified), the growth inhibition in experiment [1] was -6.3%; in experiment [2], -22.9%; in experiment [3], 3.7%; in experiment [4] it was 4.9%; in experiment [5], 18.1%; in experiment [6], 3.55%.
On to `FC(F)(F)c1ccc2nc[nH]c2c1`, for which the growth inhibition is 5.3% in experiment [1]; -10.2% in experiment [2]; -3.15% in experiment [3]; -10.4% in experiment [4]; 9.6% in experiment [5]; 6.95% in experiment [6].
With `O=C(O)c1ccccc1/C=N\NC1=NCCN1`, the growth inhibition is -45.1% in experiment [1]; -13.4% in experiment [2]; -11.4% in experiment [3]; 12.7% in experiment [4]; -13.7% in experiment [5]; -6.35% in experiment [6].
In the case of `O=C(OCc1ccccc1CN1CCOCC1)c1ccc(Cl)cc1`, the growth inhibition in experiment [1] is 42.1%; in experiment [2] it was 68.5%; in experiment [3], 75.7% (active); in experiment [4], 84% (active); in experiment [5] it was 87% (active); in experiment [6], 74.8% (active).
On to `O=C1C=C2CCCCCCCCC(C1)C2` (stereo unspecified), for which the growth inhibition in experiment [1] was -1.85%; in experiment [2] it was -9.85%; in experiment [3] it was -5.45%; in experiment [4], -18.8%; in experiment [5], 12.4%; in experiment [6], 0.1%.
Take `C=CCC(OC(=O)C=C(C)C)c1ccc2c(c1)OCO2` (stereo unspecified): the growth inhibition is -23.6% in experiment [1]; -31.9% in experiment [2]; -6.65% in experiment [3]; -5.5% in experiment [4]; 38.8% in experiment [5]; 6.3% in experiment [6].
`Cc1ccc(S(=O)(=O)N/N=C2/CCC(C(C)(C)C)CC2Br)cc1` (stereo unspecified): the growth inhibition was 3.9% in experiment [1]; -2.4% in experiment [2]; -6.35% in experiment [3]; -2.9% in experiment [4]; 17.4% in experiment [5]; 2.1% in experiment [6].
With `Cc1ccc(OCC2OC(n3cnc4c(Cl)nc(N)nc43)CC2Oc2ccc(C)cc2)cc1` (stereo unspecified), the growth inhibition in experiment [1] is 2.3%; in experiment [2] it was -11%; in experiment [3], 13.4%; in experiment [4], 14.6%; in experiment [5] it was 2.4%; in experiment [6], -13.2%.
Take `CC1(C)C2CCC13CS(=O)(=O)N1O[C@]13C(=O)O2` (stereo partly specified): the growth inhibition in experiment [1] is 19.3%; in experiment [2] it was 2.7%; in experiment [3], 6.55%; in experiment [4], 15.1%; in experiment [5] it was -1.05%; in experiment [6] it was 31.9%.
`Cc1ccsc1/C=N/NC(N)=S`: the growth inhibition in experiment [1] was 30%; in experiment [2] it was -7%; in experiment [3], 32.5%; in experiment [4] it was 5.55%; in experiment [5], 9.2%; in experiment [6] it was 28.7%.
As to `c1ccc(-c2cccc(-c3cccc(-c4ccccc4)c3)c2)cc1`, the growth inhibition is 18.1% in experiment [1]; 0.6% in experiment [2]; 7.5% in experiment [3]; -47.9% in experiment [4]; 16.8% in experiment [5]; -6.65% in experiment [6].
`O=C(Nc1ncnc2c1ncn2C1CCC(CO)O1)c1ccccc1` (stereo unspecified): the growth inhibition in experiment [1] is -1.35%; in experiment [2], 2.15%; in experiment [3], 3.7%; in experiment [4], 7.45%; in experiment [5], 14%; in experiment [6], 16.9%.
With `C=C1CC(Cn2cc(C)c(=O)[nH]c2=O)(c2ccc(-c3ccccc3)cc2)OC1=O` (stereo unspecified), the growth inhibition in experiment [1] was 8.9%; in experiment [2] it was -5.35%; in experiment [3] it was 38.6%; in experiment [4], 37.7%; in experiment [5], 29.5%; in experiment [6], 47.1%.
Take `COc1ccc(OC)c(C(=O)C=C(C(F)(F)F)C(F)(F)F)c1`: the growth inhibition in experiment [1] was -7.65%; in experiment [2], -0.95%; in experiment [3] it was -3.8%; in experiment [4], -41.6%; in experiment [5] it was -9.3%; in experiment [6] it was 58.9%.
For the molecule `ON=C(C(Cl)(Cl)Cl)C(Cl)(Cl)Cl`, the growth inhibition in experiment [1] was -17.2%; in experiment [2], -26%; in experiment [3] it was -8.35%; in experiment [4], 4.9%; in experiment [5] it was -11.9%; in experiment [6], -29.8%.
Consider `CCCC(O)C(C)(C)C` (stereo unspecified), for which the growth inhibition in experiment [1] is -35.7%; in experiment [2] it was -67.5%; in experiment [3], -51.6%; in experiment [4], -11.2%; in experiment [5] it was -43.5%; in experiment [6], -42%.
Take `CC1CCC2C(C)(C)CC3(C)CCC1C23O` (stereo unspecified): the growth inhibition is 29.9% in experiment [1]; 45.5% in experiment [2]; 81% (active) in experiment [3]; 30.4% in experiment [4]; 61.6% in experiment [5]; 83.2% (active) in experiment [6].
For the molecule `COc1ccc(C2=NOC3COC4C=CC=CC4OCC23)cc1` (stereo unspecified), the growth inhibition in experiment [1] is -11.4%; in experiment [2], -22.1%; in experiment [3], -13.6%; in experiment [4], -17.9%; in experiment [5] it was -19.4%; in experiment [6], -18.6%.
As to `CC1(C)COC(c2ccccc2Cl)OC1`, the growth inhibition was 20.1% in experiment [1]; 9% in experiment [2]; -0.45% in experiment [3]; -24.6% in experiment [4]; 0.7% in experiment [5]; 18.6% in experiment [6].
As to `O=C(NCC1CC1)NC(=O)c1c(F)cccc1Cl`, the growth inhibition was -1.2% in experiment [1]; -13% in experiment [2]; 12.6% in experiment [3]; 20.8% in experiment [4]; 36.6% in experiment [5]; 9.65% in experiment [6].
Take `COc1ccc(Oc2nc(=O)n3ccccc3n2)cc1`: the growth inhibition is -13.4% in experiment [1]; 0.65% in experiment [2]; -14.6% in experiment [3]; -12.6% in experiment [4]; 9.45% in experiment [5]; -20.7% in experiment [6].
